# TRPML1 agonist – qHTS for Agonists of the Human Mucolipin Transient Receptor Potential 1 (TRPML1). TRPML1-expressing cells, Ca2+ dye fluorescence, FDSS. activation, % (test concentration not listed). 0.12% of 410,000 active; in the data active = activation above about 50%; inconclusive = mostly about 30% to 49%; also: 0% is about no effect
# Target sequence (Q9GZU1 whole entry, looked up): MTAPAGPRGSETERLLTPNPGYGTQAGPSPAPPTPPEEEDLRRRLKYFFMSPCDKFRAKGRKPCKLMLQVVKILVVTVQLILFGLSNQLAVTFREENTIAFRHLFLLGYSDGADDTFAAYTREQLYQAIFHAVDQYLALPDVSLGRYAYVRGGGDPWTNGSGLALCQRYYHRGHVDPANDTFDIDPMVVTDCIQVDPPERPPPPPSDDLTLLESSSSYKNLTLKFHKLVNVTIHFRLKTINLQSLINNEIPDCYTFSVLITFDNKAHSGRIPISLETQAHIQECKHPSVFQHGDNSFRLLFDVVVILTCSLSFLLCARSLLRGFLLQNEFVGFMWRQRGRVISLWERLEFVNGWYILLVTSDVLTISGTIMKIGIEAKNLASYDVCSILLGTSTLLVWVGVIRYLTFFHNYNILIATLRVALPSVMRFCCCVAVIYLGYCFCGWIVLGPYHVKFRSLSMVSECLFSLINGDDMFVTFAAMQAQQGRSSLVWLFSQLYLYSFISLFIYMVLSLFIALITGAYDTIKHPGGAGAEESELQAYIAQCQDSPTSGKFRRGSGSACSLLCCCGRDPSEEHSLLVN
#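 In this qHTS format, compounds were pin-transferred onto Ca8-dye-loaded TRPML1-DL cells induced with Tet overnight, and intracellular Ca2+ fluorescence was recorded kinetically for 110 s after a 10 s baseline. A subsequent 4uM final 54-4 (EC80) addition followed by a second 110 s read served as the antagonist phase.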
# EPAC1 antag – qHTS for Antagonist of cAMP-regulated guanine nucleotide exchange factor 3 (EPAC1): primary screen; EPAC1 GEF assay, Rap1b-BODIPY-GDP exchange fluorescence; Potency, µM (highest dose often 115 µM), for the others: at the highest dose activity change, negative = inhibition, actives largely listed as inhibitors; 0.14% of 360,000 active; AID 720709, 2013;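 also: potency is read from the fitted curve at half-maximal effect; plate controls were vehicle for no effect and positive control for full effect; nearly all actives have a fitted effect of over 50% in size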
# EPAC1 ag – qHTS for Agonist of cAMP-regulated guanine nucleotide exchange factor 3 (EPAC1): primary screen. 0.073% of 360,000 active. AID 720707, 2013. Rap guanine nucleotide exchange factor 3 (Homo sapiens), O95398. EPAC1 agonist qHTS, biochemical assay; response scale: 100% = response to 6.5 mM cAMP. Potency, µM (top dose mostly 154 µM), inactives show at the highest dose activation, usual class: activators; also: potency is read from the fitted curve at half-maximal effect; nearly all actives have a fitted effect of over 60% in size
#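 Fluorescent GDP-exchange assay: 100 nM EPAC1 with 250 nM Rap1B preloaded with BODIPY-GDP and 50 uM GDP; compounds tested as concentration series, 5 min at room temperature, then read every 5 min for 30 min (ex 480/em 540 nm); normalized to 6.5 mM cAMP.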
# EPAC2 antag – qHTS for Antagonist of cAMP-regulated guanine nucleotide exchange factor 2 (EPAC2): primary screen. Rap guanine nucleotide exchange factor 4 (Homo sapiens), Q8WZA2. EPAC2 GEF exchange of Rap1B-BODIPY-GDP, fluorescence. Potency, µM (titrated, usually from 114 µM), for inactives: at the highest dose activity, negative = inhibition, hits mostly inhibitors. 0.18% of 360,000 active. AID 720708, 2013; also: potency is read from the fitted curve at half-maximal effect; % is scaled to controls: 0 for no effect and ±100 for the full control effect; nearly all actives have a fitted effect of over 45% in size
# TRPML1 blocker – qHTS for Inhibitors of the Human Mucolipin Transient Receptor Potential 1 (TRPML1) | 0.02% of 390,000 active | Mucolipin-1 (Homo sapiens), Q9GZU1 | activity change, negative = inhibition, % (no concentration beside the values) | TRPML1-inducible cells, Ca2+ dye fluorescence, FDSS; stronger effect = lower value; inhibition of EC80 agonist-evoked calcium signal; in the data active = activity change below about -50%; inconclusive = between about -30% and that limit;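 also: stimulus is agonist 54-4 at its EC80 concentration; % is scaled to controls: 0 for no effect and ±100 for the full control effect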
#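 TRPML1-DL cells, Tet-induced overnight (~16 h, 37 °C) at 1,500 cells/well, were loaded with Ca8 no-wash dye plus quencher for 45-90 min at room temperature. Compounds were pinned during FDSS kinetic reading; agonist 54-4 at EC80 (4 uM final) then added.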
# EPAC2 agonist – qHTS for Agonist of cAMP-regulated guanine nucleotide exchange factor 4 (EPAC2): primary screen; 0.079% of 360,000 active; Potency, µM (doses to about 154 µM), for the others: at the top dose activation, most hits filed as activators; EPAC2 activation, biochemical qHTS; response scale: 100% = 6.5 mM cAMP response; also: potency is read from the fitted curve at half-maximal effect; nearly all actives have a fitted effect of over 50% in size
#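 Exchange assay: 100 nM EPAC2 with 250 nM Rap1B-BODIPY-GDP and 50 uM GDP. Fluorescence (ex 480/em 540 nm) read every 5 min for 30 min at room temperature. Data normalized to 6.5 mM cAMP as agonist control.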
# Numbers without * were called inactive; ? = inconclusive; . = no result given; [ ] = another dose, or the depositor's remark. Sampled rows, rich in hits. Any-hit rate of the full collection: about 0.4%. Unless noted, calls follow the shape of the dose curve; as a rule, active = well fitted curve in the direction sought with a large enough effect; inconclusive = small, poorly fitted or top-dose-only effect, or another doubt; inactive = no such curve, though single readings can be large; an effect the other way counts as inactive or inconclusive.
SMILES,TRPML1 agonist,EPAC1 antag,EPAC1 ag,EPAC2 antag,TRPML1 blocker,EPAC2 agonist
COc1cc(/C=C2\SC(=S)N(Nc3ncc(C(F)(F)F)cc3Cl)C2=O)ccc1O,1,-24%,-8%,-5%,0,-12%
Cc1ccccc1CC(=O)NC1CCCCCC1,1,14%,-5%,13%,-54*,-4%
O=C(NC1CCCc2ccccc21)c1cnn2c1NC(=C1CC1)C=C2C(F)F (configuration not stated),0,.,.,.,.,.
O=C1/C(=C/c2cccs2)SC(=S)N1NS(=O)(=O)c1ccccc1,.,-21%,1%,?,.,-4%
CN(C)/[N+]([O-])=N/Oc1ccc([N+](=O)[O-])cc1C(F)(F)F,0,.,.,.,-12,.
COc1cc(C(=O)c2ccccc2)c([N+](=O)[O-])cc1OC,0,-3%,-9%,79µM*,-5,3%
Cc1ccccc1NC(=O)CCn1cnc2onc(-c3ccc(F)cc3)c2c1=O,0,.,.,.,51,.
O=C1CC(=O)N(Cc2ccco2)C(=S)N1,1,45µM*,4%,14%,12,5%
Cc1ccc(-c2ccc(/C=N\NC(=O)c3cc4c(ccc5ccccc54)o3)o2)cc1[N+](=O)[O-],0,-6%,0%,2%,13,8%
CCOc1c(OC(C)=O)ccc(/C=C/c2ccc3cccc(OC(C)=O)c3n2)c1[N+](=O)[O-],0,-6%,11%,-7%,17,6%
COc1ccccc1-c1cc(NC=O)c2ncc(-c3cccc(C(F)(F)F)c3)n2c1,0,-8%,4%,-22%,.,-3%
CCOC(=O)CC(=O)Nc1ncnc2c1C(c1ccccc1)c1c(ccc3ccccc13)O2 (configuration not stated),.,-7%,12%,?,.,9%
CCCC(=O)N(C)c1ccc(/C=C2\C=Cc3ccccc32)cc1,-1,.,.,.,.,.
O=C(CCCCCn1c(=O)c2sccc2n(Cc2ccccc2Cl)c1=O)NCc1ccc2c(c1)OCO2,0,.,.,.,-3,.
N#C/C(=C/c1cccn1-c1cccc(C(=O)O)c1)c1ccc(Cl)cc1,-1,-12%,-9%,40µM*,65,-2%
O=C1C=C(N2CCOCC2)c2ccccc2C1=O,0,10µM*,3%,?,4,22%
COc1ccc(CCNC(=O)C(=O)NCC(c2ccco2)S(=O)(=O)c2cccs2)cc1 (configuration not stated),0,.,.,.,22,.
COc1ccc(C(=O)c2ccccc2)c2c(O)ccc(C(=O)c3ccccc3)c12,-1,-1%,-14%,5%,9,6.3µM*
O=C(O)c1ccc(N/N=C/c2c(F)cccc2Cl)cc1,-1,11%,-7%,40µM*,3,-7%
Cc1cccc(CCN2C(Nc3ccccc3)=NC[C@@H]2CC(C)C)c1,26,-28%,-2%,-3%,-2,9%
CCOC(=O)c1cc2n(c1/N=C/N(C)C)-c1ccccc1C2=O,?,137%,100µM*,48%,-22,100µM*
CC1=C(C(=O)OCc2ccccc2)N2C(=O)[C@@H](NC(=O)OCc3ccccc3)[C@H]2SC1,0,.,.,.,.,.
CN1/C(=C\C=C(/C#N)C(=O)Nc2ccccc2F)C(C)(C)c2ccccc21,?,16%,?,50%,-1,100µM*
O=C(NCc1ccc(OC(F)(F)F)cc1)c1cccc2c1C(=O)c1ccc(N3CCCCC3)cc1S2(=O)=O,4,22%,-11%,202%,-10,100µM*
Cc1ccc(C)c(N2CCN(C(=O)C3CCN(C(=O)c4cc5sccc5n4C)CC3)CC2)c1,1,.,.,.,5,.
SMILES,TRPML1 agonist,EPAC1 antag,EPAC1 ag,EPAC2 antag,TRPML1 blocker,EPAC2 agonist
Cc1ccc(C)c(S(=O)(=O)Nc2ccc(C(=O)NCC(c3ccco3)N3CCCCC3)cc2)c1 (configuration not stated),1,8%,-9%,-1%,?,11%
CN(C)c1ccccc1-c1cc(NC=O)c2ncc(-c3cccc(C(F)(F)F)c3)n2c1,18,32µM*,-121%,?,.,-18%
O=C(N/N=C/c1c(O)n(-c2ccccc2Cl)c(=O)c2ccccc12)C1COc2ccccc2O1 (configuration not stated),3,10µM*,14%,14%,3,-5%
CN(C)c1ccc(/C=C2\C(=N)N3N=C(CC(=O)N4CCCCC4)SC3=NC2=O)cc1,26,-9%,8%,10%,9,100µM*
O=C(NCC(c1ccco1)N1CCCCC1)c1cccc(NS(=O)(=O)c2ccc(Br)cc2)c1 (configuration not stated),-1,?,126µM*,-11%,-10,5%
CC1(C(=O)NS(=O)(=O)c2cccc(Cl)c2)CCN1C(=O)Cc1cc(F)ccc1F (configuration not stated),-1,6%,-10%,17%,.,2%
Nc1cc(N)cc(N)c1,0,.,.,.,.,.
CC(=O)C[C@H]1c2cc(F)cc(F)c2S(=O)(=O)N1C1CCN(Cc2ccccc2)CC1,0,.,.,.,.,.
CCCC(=O)Oc1ccc2[nH]c(C(=O)c3cc4ccccc4[nH]3)cc2c1,0,.,.,.,.,.
COC1=C(Br)C(=O)c2ncccc2C1=O,0,?,3%,8.9µM*,-11,9%
N#CC(C#N)=Cc1cccn1-c1ccc(C(=O)O)cc1,0,-25%,-1%,6%,-9,6%
C[C@@H]1CC[C@@]23COC(=O)C2=CCC[C@@H]3[C@@]1(C)CC/C(=C/CO)CO,.,-20%,-16%,6%,.,-1%
Clc1ccccc1C(c1ccccc1)(c1ccccc1)n1ccnc1,1,-4%,5%,14µM*,5,20%
O=C1c2cccc3c(O)ccc(c23)C(=O)N1Cc1ccccc1,97*,227%,100µM*,277%,0,89µM*
CCCCNC(=O)[C@@H]1CC=C[C@@H]2CCN(C3CCCCC3)C(=O)[C@@H]21,-1,.,.,.,.,.
Cc1ccc2c(c1)C/C(=C/c1ccc(N(C)C)cc1)C2=O,55*,.,.,.,.,.
Cn1cc(C2=C(c3ccc(Cl)cc3Cl)C(=O)NC2=O)c2ccccc21,24,?,-47%,15%,-10,100µM*

# Source: PubChem (National Center for Advancing Translational Sciences (NCATS))
